Screening data from PubChem BioAssay.
Hits are enriched below; roughly 9.2% of the tested compounds scored in any of these assays.
NPC1 prom act: qHTS Assay for NPC1 Promoter Activators | Huh7 NPC1 promoter luciferase reporter, 24 h | Potency, µM (series often up to 9.22 µM), for the others: top-dose activation, actives largely listed as activators | hit rate 2.4% among 320,000; also: % of control where 0% means no effect; nearly all actives have a fitted effect of over 60% in size
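Huh7 reporter cells (NPC1 promoter driving luciferase) are dosed with compound for 24 h at 37 °C, 5% CO2; luciferase detection reagent is then added and luminescence measured after 10 min at ambient temperature.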
ELG1 genotox: qHTS screen for small molecules that induce genotoxicity in human embryonic kidney (HEK293T) cells expressing luciferase-tagged ELG1. HEK293T ELG1-luciferase reporter, luminescence, 16 h. Potency, µM (highest dose often 46 µM), for inactives: top-dose activity change, positive = activation, most hits filed as activators. hit rate 1.3% among 330,000. AID 504466, 2011; also: % of control where 0% means no effect; nearly all actives have a fitted effect of over 60% in size
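Screening used a luciferase reporter fused to human ELG1 in HEK293T cells. Luminescence was read on a CCD plate imager after 16 hr exposure and 30 min ONE-Glo incubation.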
ELG1 DNA repair: qHTS screen for small molecules that inhibit ELG1-dependent DNA repair in human embryonic kidney (HEK293T) cells expressing luciferase-tagged ELG1; Potency, µM (titrated, usually from 46.1 µM), without a hit: top-dose activity change, negative = inhibition, usual class: inhibitors; AID 504467, 2011; hit rate 2.3% among 330,000; HEK293T ELG1-luciferase reporter, luminescence, 16 h; DNA damage induced by 5-fluorouridine; also: % is scaled to controls: 0 for no effect and ±100 for the full control effect; nearly all actives have a fitted effect of over 55% in size
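HEK293T cells expressing luciferase-tagged ELG1 (2,000/well) received 5-Fluorouridine plus compound or DMSO for 16 hr at 37 °C. Luciferase was read by ONE-Glo luminescence after 30 min at room temperature.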
FLuc modulator: qHTS profiling assay for firefly luciferase inhibitor/activator using purifed enzyme and Km concentrations of substrates (counterscreen for miR-21 project) | purified FLuc, Km substrates, luminescence inhibition | Potency, µM (titrated, usually from 57.5 µM), for the others: top-dose activity change, negative = inhibition, usual class: inhibitors | hit rate 6.9% among 360,000 | AID 588342, 2011;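 also: plate controls were vehicle for no effect and reference inhibitor for full effect; nearly all actives have a fitted effect of over 55% in size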
Target sequence (P08659 whole entry, looked up): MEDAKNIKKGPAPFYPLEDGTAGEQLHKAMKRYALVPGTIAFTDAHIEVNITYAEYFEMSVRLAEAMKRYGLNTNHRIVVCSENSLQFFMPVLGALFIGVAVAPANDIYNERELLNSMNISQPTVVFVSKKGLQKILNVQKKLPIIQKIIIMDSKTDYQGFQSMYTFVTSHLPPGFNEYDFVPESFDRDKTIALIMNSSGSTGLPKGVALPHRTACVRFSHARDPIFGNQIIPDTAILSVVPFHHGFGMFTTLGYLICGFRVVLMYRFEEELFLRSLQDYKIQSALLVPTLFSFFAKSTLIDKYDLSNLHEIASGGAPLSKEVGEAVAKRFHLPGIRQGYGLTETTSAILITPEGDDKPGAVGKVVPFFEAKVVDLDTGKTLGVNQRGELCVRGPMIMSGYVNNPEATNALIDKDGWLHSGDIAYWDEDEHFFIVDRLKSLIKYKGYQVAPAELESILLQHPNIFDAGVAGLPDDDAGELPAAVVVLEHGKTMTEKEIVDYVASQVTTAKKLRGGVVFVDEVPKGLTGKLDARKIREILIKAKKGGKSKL
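Biochemical qHTS of compounds, final roughly 60 µM downward over six points, against 10 nM purified firefly luciferase using Km concentrations of substrates (10 uM D-luciferin, 10 uM ATP) in Tris acetate pH 7.5 buffer; luminescence output.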
SMN2 splice up: qHTS Assay for Enhancers of SMN2 Splice Variant Expression | HEK293 SMN2-luciferase splicing reporter, luminescence, 30-36 h | Potency, µM (titrated, usually from 46.1 µM), for inactives: at the highest dose activity change, positive = activation, actives largely listed as activators | hit rate 2.8% among 210,000 | AID 1458, 2008; also: % of control where 0% means no effect; nearly all actives have a fitted effect of over 55% in size
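HEK293 cells carry an SMN2 minigene-luciferase reporter in which exon 7 inclusion puts luciferase in frame. Cells were seeded at 2000 cells/well, attached for 10-12 hours, then exposed to compounds for 30-36 hours at 37C before ONE-Glo luminescence.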
Rab9 promoter act: qHTS Assay for Rab9 Promoter Activators; Huh7 Rab9 promoter-luciferase reporter, luminescence, 24 h; Potency, µM (titrated, usually from 9.22 µM), for inactives: at the highest dose activation, negative = inhibition, usual class: activators; hit rate 2.8% among 320,000; AID 485297, 2010; also: % of control where 0% means no effect; nearly all actives have a fitted effect of over 60% in size
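Luminescence read-out: Huh7 cells stably expressing Rab9-luciferase, treated 24 h with compound at 37 °C, then lysed with luciferase reagent for 10 min at ambient before reading.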
Active calls of the source: *; ? = inconclusive; . = no result given; [ ] = remark or other dose. Calls follow the shape of the dose curve; as a rule, active = well fitted curve in the direction sought with a large enough effect; inconclusive = small, poorly fitted or top-dose-only effect, or another doubt; inactive = no such curve, though single readings can be large; an effect the other way counts as inactive or inconclusive. Potency is read from the fitted curve at half-maximal effect.

SMILES	NPC1 prom act	ELG1 genotox	ELG1 DNA repair	FLuc modulator	SMN2 splice up	Rab9 promoter act
CCc1ccc(NC(=O)NC2CCCCCCC2)cc1	0.708µM*	?	?	3.79µM*	.	1.12µM*
CCc1ccc(-n2c(C)nnc2SCc2nc(-c3ccc(OC)cc3)no2)cc1	.	.	.	2.6%	-9.4%	.
O=C(N/N=C/c1cccs1)c1ccc2ncccc2c1	3.1%	8.2%	?	?	15.1%	3.7%
Cc1ccc(C(=O)NCCn2cc(SCC(=O)Nc3nnc(C)s3)c3ccccc32)cc1	-2.7%	?	?	16.9µM*	-55.3%	26.4%
O=C(COc1ccccc1)NC1=NCCS1	-4.6%	14.6µM*	?	7.57µM*	-27.8%	-1.6%
Cn1c(=O)c2c(nc(N/N=C/c3ccc(OC(=O)c4ccco4)cc3)n2Cc2ccccc2)n(C)c1=O	-8.8%	-0.7%	20.6µM*	-0.4%	-29.8%	-11.7%
Cc1cc(Cl)ccc1OCC(=O)Nc1ccccc1CO	23.1%	?	?	21.3µM*	25.3%	15.1%
O=C(CN1CCCN(Cc2ccc(F)cc2)S1(=O)=O)NCc1ccccc1Cl	.	.	.	3.4%	.	.
Cc1cccc(Nc2n[nH]c(C)c2[N+](=O)[O-])c1	2.51µM*	5.8µM*	?	15.1µM*	?	3.16µM*
COc1ccc2nc(-c3ccc(N)cc3)[nH]c2c1	?	?	?	3.79µM*	?	24.4%
O=C(O)c1ccccc1-c1ccccc1C(=O)Nc1ccc(F)cc1	-1.3%	0.1%	8.1%	0.0%	.	-3.9%
Cc1ccnc(NC(=O)CNC(=O)Cc2cccc3ccccc23)c1	6.5%	14.6µM*	?	23.9µM*	.	-1.0%
Cc1ccc(C(=O)O/N=C(\N)c2ccc(Br)cc2)cc1C	13.4%	16.4µM*	?	?	-10.6%	17.6%
OCc1nc2ccccc2n1CCCOc1ccc(Br)cc1	.	.	.	10.7µM*	-9.0%	.
O=C(C1CCN(S(=O)(=O)c2cccs2)CC1)N1CCCC(C(F)(F)F)C1 (stereo not drawn)	-1.5%	-4.2%	-0.6%	4.5%	.	-0.3%
Fc1ccc(-c2nn(-c3ccc(Cl)cc3)c3c2cnc2ccc(F)cc23)cc1	.	.	.	-0.5%	.	.
COc1cccc(-c2csc(N3CCN(C(=O)C4CCCCC4)CC3)n2)c1	-2.5%	-9.2%	?	-19.2%	1.3%	1.6%
COc1ccc(NC(=S)c2ccc3ccccc3n2)cc1	3.16µM*	?	?	13.5µM*	.	3.98µM*
COc1ccc(-c2nc(-c3ccccc3)c(-c3cc([N+](=O)[O-])ccc3C)[nH]2)cc1OC	-3.7%	-4.6%	10.3µM*	5.4%	-18.8%	-2.3%
CCOC(=O)c1cc(=O)n2c(nc3ccccc32)[nH]1	27.7%	13.1%	?	23.9µM*	.	?
CCc1ccc(OCc2cccc(C(=O)N/N=C\c3cnn(C)c3C)c2)cc1	?	8.8%	?	-3.6%	.	?
CC(C)[C@H](NC(=O)c1ccccc1)C(=O)OCC(=O)c1ccc(S(=O)(=O)N2CCCCC2)cc1	-0.4%	0.3%	21.8%	3.5%	.	-4.7%
O=C(Nc1cc(Cl)ccc1N1CCOCC1)c1ccc(Br)o1	3.16µM*	1.16µM*	?	0.849µM*	.	0.562µM*
COC(=O)c1ccc(NC(=O)Nc2ccc3c(c2)nc(C)n3C)cc1	?	0.8%	12.8%	?	.	?
Cc1ccc(-n2ncc3c(N(C)Cc4ccccc4)ncnc32)cc1	.	.	.	0.675µM*	.	.
SMILES	NPC1 prom act	ELG1 genotox	ELG1 DNA repair	FLuc modulator	SMN2 splice up	Rab9 promoter act
COc1ccc(CNC(=O)c2cc(-c3ccc(OC)cc3)on2)cc1	.	.	.	4.8%	-9.7%	.
CN(C)c1ccc(P(=O)(OCc2ccccc2)C(O)c2ccc(Br)cc2)cc1 (stereo not drawn)	-1.1%	-2.9%	-4.9%	1.2%	.	-4.1%
COc1ccc(C2=C(N)c3ccccc3C2=O)cc1	4.47µM*	12.6µM*	?	10.7µM*	?	4.47µM*
CCOc1cc2sc(N3CCC(C(=O)NCCCN4CCCC4=O)CC3)nc2cc1Br	14.5%	-2.9%	10.5%	15.1µM*	.	1.2%
N#C/C(=C\c1cccc(Cl)c1)C(=O)c1ccccc1	-1.5%	6.0%	-2.3%	?	.	0.7%
CCc1ccc(OCC(=O)N/N=C\c2ccco2)c([N+](=O)[O-])c1	11.1%	10.9%	?	10.7µM*	3.4%	6.0%
CCNc1ncnc2c1cnn2C	-5.5%	5.0%	-24.2%	-0.5%	-3.6%	-1.7%
CCOC(=O)c1ccc(NC(=O)c2ccccc2)cc1	2.82µM*	?	?	-3.2%[2.3 µM]	10µM*	2.82µM*
Cc1c(Br)c([N+](=O)[O-])nn1CC(=O)NCC1CCCO1 (stereo not drawn)	-3.1%	0.8%	14.9%	-0.2%	.	-3.4%
Cc1ccc(NCCC(=O)c2cccc([N+](=O)[O-])c2)c(C)c1	0.9%	11.1%	?	23.9µM*	10.6%	0.3%
N/C(=N\OC(=O)c1ccc(Br)cc1)c1cccc([N+](=O)[O-])c1	?	?	?	0.849µM*	.	27.8%
CNc1nc(Nc2ccc(Br)cc2)nc(N)c1[N+](=O)[O-]	?	?	?	-4.5%	10.5%	3.55µM*
COc1ccc(C(=O)c2oc3ccccc3c2NC(=O)c2cc(=O)c3ccc(C)cc3o2)cc1Cl	.	.	.	-2.6%	-2.8%	.
O=C(CCS(=O)(=O)c1ccc(Cl)cc1)Nc1nc(-c2ccncc2)cs1	-2.3%	-2.5%	7.3µM*	3.7%	.	-0.3%
COC(C[C@@H](O)C[C@H](O)[C@@H](C)OCc1ccccc1)OC	-4.6%	0.1%	22.3%	0.2%	.	-7.0%
Cc1cccc(NCCC(=O)c2ccc([N+](=O)[O-])cc2)c1C	-0.4%	-4.8%	-16.1%	-2.8%	15.9%	19.6%
Cc1cccc(Nc2cc(C)nc3nc(Cc4ccc(Cl)cc4)nn23)c1	.	.	.	-12.0%	-11.0%	.
Cc1ccccc1-c1nnc(-c2ccc(Cl)cc2)o1	?	16.4µM*	?	6.75µM*	.	3.98µM*
COc1cc(NC(=O)c2cc(C)nc3ccccc23)cc(OC)c1OC	-4.5%	7.7%	7.5%	3.6%	-2.4%	-8.0%
Cc1cccc(CNc2ncncc2-c2ccc3c(c2)OCO3)c1	.	.	.	.	-14.4%	.
